WRN helicase inh: WRN helicase (human) inhibition. actives 0.46% (n = 360,000). WRN helicase unwinding, fluorescent forked duplex, kinetic. Q14191. Potency, µM (doses to about 114 µM), inactives show at the top dose activity change, negative = inhibition, hits mostly inhibitors. AID 651768; also: potency is read from the fitted curve at half-maximal effect; % is scaled to controls: 0 for no effect and ±100 for the full control effect; nearly all actives have a fitted effect of over 55% in size
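Primary qHTS, 1536-well format. 20 nM WRN + compound, 15 min RT; start with 100 nM forked fluorophore/quencher duplex, 2 mM ATP (final); kinetic read ex 525/em 598 nm.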
VDR inhibitor: vitamin D3 receptor (human) inhibition. P11473. VDR-SRC2-3 peptide fluorescence polarization, 2 h. Potency, µM, inactives show max response, negative = inhibition, actives largely listed as inhibitors. actives 0.93% (n = 400,000); also: potency is read from the fitted curve at half-maximal effect; % is scaled to controls: 0 for no effect and ±100 for the full control effect
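FP read-out; VDR + SRC2-3 coactivator peptide; 23 nl compound by pintool; 2 h RT incubation; reagents held at 4 deg C, protected from light.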
TCR activator: T cell receptor activation | Potency, µM (top dose mostly 9.22 µM), inactives show top-dose activation of IL-2 secretion, most hits filed as activators | primary human leukocytes, anti-CD3, IL-2 HTRF, 48 h | AID 504894 | 330,000 tested, under 10 active; also: % of control where 0% means no effect
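Primary human leukocytes incubated 48 hr with anti-CD3 beads plus compound, without co-stimulation. Secreted IL-2 measured by HTRF (europium cryptate/d2 anti-IL-2 pair, 320 nm excitation, 665 nm emission).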
FEN1 inh: inhibitors of human flap endonuclease 1; Recombinant FEN1 flap cleavage, fluorescence, 15 min; Potency, µM (titrated, usually from 114 µM), inactives show at the highest dose activity change, negative = inhibition, hits mostly inhibitors; actives 0.35% (n = 390,000); AID 588795; also: potency is read from the fitted curve at half-maximal effect; % is scaled to controls: 0 for no effect and ±100 for the full control effect; nearly all actives have a fitted effect of over 65% in size
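Potency values derive from four-parameter Hill fits of normalized qHTS data. The reaction used 10 nM FEN1 preincubated 15 min at room temperature with compound, then 50 nM DNA substrate, read at 0 and 15 min.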
PI5P4Ka inh: inhibitors of human PI5P4K alpha | P48426 | PI5P4Kalpha enzyme, ADP-Glo luminescence, 60 min; active compounds read low | max response, % | actives 1.2% (n = 330,000); active = max response of -50% or lower; inconclusive = between -30% and -50%; inactive = -30% or higher; also: value at the top dose of about 77 µM; % is scaled to controls: 0 for no effect and ±100 for the full control effect
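qHTS, 1536-well: enzyme/substrate mix, compound by pin tool, 5 microM ATP final; RT 60 min; ADP-Glo reagents 1 (45 min) then 2 (30 min); luminescence.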
PLK1 PBD block: PLK1 (human) polo-box domain binding inhibition | P53350 | Potency, µM, for inactives: max response, negative = inhibition, most hits filed as inhibitors | actives 2.8% (n = 360,000) | Plk1 PBD binding of FITC phosphopeptide, fluorescence polarization; also: potency is read from the fitted curve at half-maximal effect; series mostly up to about 57 µM; % is scaled to controls: 0 for no effect and ±100 for the full control effect; nearly all actives have a fitted effect of over 65% in size
Target sequence (P53350 whole entry, looked up, the tested form may be a part): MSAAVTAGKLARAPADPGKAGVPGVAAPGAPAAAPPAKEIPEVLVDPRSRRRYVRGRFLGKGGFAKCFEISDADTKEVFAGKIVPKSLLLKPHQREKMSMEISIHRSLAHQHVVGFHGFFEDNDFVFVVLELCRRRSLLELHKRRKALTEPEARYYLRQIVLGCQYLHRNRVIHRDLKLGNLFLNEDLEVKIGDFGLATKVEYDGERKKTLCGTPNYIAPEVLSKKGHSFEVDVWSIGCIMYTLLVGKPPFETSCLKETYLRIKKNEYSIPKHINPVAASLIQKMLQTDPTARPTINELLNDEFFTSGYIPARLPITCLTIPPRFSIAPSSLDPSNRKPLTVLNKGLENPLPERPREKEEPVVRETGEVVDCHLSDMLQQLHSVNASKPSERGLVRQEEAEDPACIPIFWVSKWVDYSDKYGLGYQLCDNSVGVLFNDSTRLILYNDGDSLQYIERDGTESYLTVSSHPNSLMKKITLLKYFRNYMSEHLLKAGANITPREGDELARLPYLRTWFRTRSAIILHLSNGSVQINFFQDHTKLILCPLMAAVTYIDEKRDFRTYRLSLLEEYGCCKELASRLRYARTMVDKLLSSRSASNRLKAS
* hit, by the source's call; ? = inconclusive; . = not tested or not shown; [ ] = another dose, or the depositor's remark. An excerpt weighted towards active compounds, which were near 3.7% of everything screened. Unless noted, calls follow the shape of the dose curve; as a rule, active = well fitted curve in the direction sought with a large enough effect; inconclusive = small, poorly fitted or top-dose-only effect, or another doubt; inactive = no such curve, though single readings can be large; an effect the other way counts as inactive or inconclusive.

SMILES | WRN helicase inh | VDR inhibitor | TCR activator | FEN1 inh | PI5P4Ka inh | PLK1 PBD block
CCCN(CCC)S(=O)(=O)c1ccc(C(=O)OCCN2C(=O)c3cccc4c(N5CCOCC5)ccc(c34)C2=O)cc1 | 8% | -10% | -3%[46.1 µM] | -6% | -5 | 15µM*
CCCCN(C(=O)C1CCC(CNS(=O)(=O)c2cccc3nsnc23)CC1)c1ccccc1 (centres undefined) | . | -19% | . | -15% | . | .
Oc1ccccc1N1CCN(c2nnnn2-c2ccccc2)CC1 | -4% | ? | 4% | 8% | -11 | 30µM*
O=C(O)c1ccc(Cl)cc1Nc1nc2cc(Cl)ccc2o1 | -11% | ? | 0% | -24% | -17 | 19µM*
Cc1cc(C)cc(-n2ncc3c2CCCC3NC(=O)CN2CCCC2=O)c1 (centres undefined) | -10% | ? | -4% | 13% | 3 | 30µM*
O=C(/C(=C\c1ccccc1)c1nc2ccccc2[nH]1)c1ccc(Cl)cc1 | -8% | ? | 9%[46.1 µM] | -5% | 2 | -2%
COc1ccc(S(=O)(=O)N2CCC(C(=O)NCCC(=O)Nc3cccc(Cl)c3)CC2)cc1 | 3% | 28µM* | -2% | ? | ? | 6.7µM*
N=C1N(c2ccccc2)C(=S)C(=Nc2ccccc2)N1c1ccccc1 | -20% | 8.9µM* | -5% | 3% | -7 | 27µM*
NC(CSC(c1ccccc1)(c1ccccc1)c1cccc2ccccc12)C(=O)O (centres undefined) | ? | ? | 5% | -20% | ? | 27µM*
CCc1cccc(NC(=O)Cn2c(=O)n(CCCCCC(=O)NCc3ccc(F)cc3)c(=O)c3sccc32)c1 | . | 5% | . | 14% | . | .
C#CCOc1c(Br)cc(/C=C2/C(=O)ON=C2C)cc1OC | -2% | ? | -2% | -6% | -16 | 2.7µM*
CCOC(=O)C1=C(O)/C(=C/c2cc(OC)c(O)c(OC)c2)SC1=Nc1ccc(OC)cc1 | -11%[11.6 µM] | -17% | 4%[46.1 µM] | ? | 2 | 10%
Cc1c(-c2nsc(NC(=O)c3ccccc3)n2)nnn1-c1ccc(C(F)(F)F)c(Cl)c1 | . | -8% | . | 0% | . | .
CCOC(=O)c1c(-c2cc(OC)c(OC)c(OC)c2)csc1NC(=O)c1ccccc1 | -13% | . | . | . | 10 | -5%
COc1cccc(CNC(=O)c2ccc3c(c2)nc2n3CCOC2)c1OC | . | 8% | . | 3% | . | .
COc1cccc([C@@H]2Oc3ccc(Br)cc3C[C@H]2OC(=O)N[C@H](C)C2CCCCC2)c1 | . | -5% | . | . | . | .
O=C(/C=C/c1ccco1)NCC(=O)N/N=C/c1ccc([N+](=O)[O-])cc1 | -4%[11.6 µM] | ? | -1% | ? | -60* | 11µM*
CCOC(=O)c1c(NC(=O)c2ccncc2)sc(C)c1C | -4% | 3% | -8% | 4% | 6 | ?
COc1ccc(C(=O)CCN2CCN(c3ccccc3OC)CC2)cc1 | -22% | ? | 13% | 12% | -3 | -23%
O=C1NC2CCCCC2C(=O)N1OS(=O)(=O)c1ccccc1 (centres undefined) | 50µM* | 16µM* | -8% | 46% | -20 | 0.75µM*
O=C(O)C1Nc2c(O)cccc2C2C=CCC12 (centres undefined) | 11µM* | 14% | 3% | 40µM* | -81* | 27µM*
COC(=O)c1ccn(CSc2c(F)c(F)cc(F)c2F)n1 | -2% | 0% | 2% | 4% | 0 | 3%
CC(C)(C)c1ccc(CS(=O)(=O)CC(O)CN2CCCC2=O)cc1 (centres undefined) | 2% | -17% | 13% | -1% | -1 | 34µM*
C/C(=N\O)C(=O)NCC1CCNCC1 | 9% | 5% | -9% | 7% | -18 | 27µM*
Cn1ccc2cc(-c3ccc4ncnc(NCc5cccs5)c4c3)ccc21 | . | 7% | -6% | -10% | . | .
SMILES | WRN helicase inh | VDR inhibitor | TCR activator | FEN1 inh | PI5P4Ka inh | PLK1 PBD block
CCN(CC)CCCNC(=S)N(Cc1cccnc1)Cc1cc2cccc(C)c2[nH]c1=O | 20% | -8% | -3% | -2% | 0 | -16%
O=C(N/N=C/c1c[nH]c2ccccc12)c1ccc(Cl)cc1 | -13% | -21% | -4% | -14% | -21 | -8%
O=C(NCC(=O)N(c1ccc2c(c1)OCO2)C(C(=O)NC1CCCC1)c1ccncc1)c1ccco1 (centres undefined) | -30% | -21% | -8% | -4% | ? | 2.7µM*
Cc1ccc(NC(=O)c2ccc(F)cc2)nc1 | 7% | -8% | -4% | -5% | 0 | 0%
Cc1ccc(NC(=O)CN2C(=O)S/C(=C\c3ccc(-c4cccc(C(=O)O)c4C)o3)C2=O)cc1C | ? | -19% | -2% | 50µM* | ? | 19µM*
CC(C)OC(=O)[C@@H]1CC[C@H](C)[C@@H](CCCC=O)O1 | . | 3% | . | . | . | .

Screening data: PubChem BioAssay, National Center for Advancing Translational Sciences (NCATS)
